Laboratory results reported in PubChem BioAssay (NCATS).
Results filed as inconclusive are left out. Active and inactive are the calls of the source. Unless noted, the call rests on the fitted dose curve; in most records, active means well fitted curve in the direction sought with a large enough effect; inconclusive means small, poorly fitted or top-dose-only effect, or another doubt; inactive means no such curve, though single readings can be large; an effect the other way counts as inactive or inconclusive.

Key:
[1] = biological target: Lysosomal acid glucosylceramidase (Homo sapiens) (UniProt P04062); assay: Glucocerebrosidase-p2 (AID 348; in the data active means potency below about 10 µM; further: potency means the concentration at half of the fitted maximal effect); conditions: purified GBA, blue fluorogenic substrate, 40 min
Method in brief: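 Compounds titrated from 0.6 nM upwards against 0.2 nM enzyme in pH 5.9 citric acid/KH2PO4, taurocholate, tween-20; blue fluorogenic substrate 80 uM, 40 min room temperature, stopped and read Ex 365/Em 440 for AC50.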

[2] = AP1 Signaling Pathway (AID 357; active means well fitted curve in either direction with a large enough effect, not every such curve was filed as active;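 further: ME-180 reporter cells stimulated with EGF at its EC50 level; on the % scale 0 is the no-effect control and ±100 the full control effect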); conditions: ME-180 AP-1-bla reporter, EGF-induced, beta-lactamase ratio, 5 h; at 7.69 µM (top of the series) unless noted
Method in brief: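 Read-out was the 460nm/530nm emission ratio (excitation 405nm) after CCF4 loading for 2.5 hours at room temperature. Cells carried an AP-1-driven beta-lactamase reporter, were stimulated with EC50 EGF plus compound for 5 hours, and AC50 values came from titrations.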

[3] = biological target: Cytochrome P450 1A2 (Homo sapiens) (UniProt P05177); assay: p450-cyp1a2 (AID 410; calls by dose curve; further: potency means the concentration at half of the fitted maximal effect;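 on activity change, negative = inhibition: -100% = full effect of reference inhibitor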); conditions: recombinant CYP1A2, luciferin-ME demethylation, luminescence; series mostly up to 57 µM
Method in brief: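 Human CYP1A2 (20nM) demethylated Luciferin-ME at its Km (100uM) in 100mM KPO4. After 10 min compound preincubation, NADPH regeneration ran the reaction 60 min at room temperature. Luciferin was read by luminescence, normalized to 57 uM furafylline.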

[4] = NFAT Signaling Pathway (AID 444; active means well fitted curve in either direction with a large enough effect, not every such curve was filed as active;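 further: carbachol stimulus at about its EC50 of 1 µM final; on the % scale 0 is the no-effect control and ±100 the full control effect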); conditions: Jurkat NFAT-bla M1, carbachol, beta-lactamase ratio, 5 h; at 7.69 µM (top of the series) unless noted
Method in brief: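 Jurkat cells with NFAT-driven β-lactamase reporter and co-expressed M1 receptor, stimulated with carbachol (final 1 uM, ~EC50), compound titration, 5 h at 37 °C. CCF4 loaded 1 h at RT; 460/530 nm ratio gave %activity and AC50.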

[5] = biological target: Glucocorticoid receptor (Homo sapiens) (UniProt P04150); assay: GR-GFP Redistribution (AID 450;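 active means compounds whose dose series gives a full or clear partial fitted curve of increased nuclear translocation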; further: potency means the concentration at half of the fitted maximal effect); conditions: U2OS GR-GFP nuclear translocation, laser cytometry, 2 h
[6] = biological target: Glucocorticoid receptor (Homo sapiens) (UniProt P04150); assay: GR-EFC Redistribution (AID 451; calls by dose curve; further: potency means the concentration at half of the fitted maximal effect); conditions: CHO-K1 GR-EFC translocation, beta-gal luminescence, 2 h
Method in brief: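 CHO-K1 cells expressing nuclear EA and GR-ED fragments of b-gal; compounds titrated up to 46 uM final, 2 h at 37 C. GR nuclear translocation read as complemented b-gal luminescence after 1 h RT detection.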

[7] = biological target: 3',5'-cyclic-AMP phosphodiesterase 4B (Homo sapiens) (UniProt Q07343); assay: qHTS Assay for Inhibitors of PDE-IV (AID 607; active means well fitted activation curve with a large enough effect in the main read-out, with a control signal flat, not every such curve was filed as active; further: % of control where 0% means no effect); conditions: HEK293 ACTOne CNG channel cells, membrane potential fluorescence; series mostly up to 22.9 µM
Method in brief: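 The readout is membrane depolarisation from a cAMP-sensing CNG channel, detected with a potential dye at ex 535/em 590. Cells were HEK293-derived (endogenous PDE-IV) at 1000 cells/well, titrated up to 22.9 uM final.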

[8] = biological target: Dual specificity protein kinase CLK4 (Homo sapiens) (UniProt Q9HAZ1); assay: qHTS Assay for Inhibitors of CDC-like Kinase 4 (Kinase-Glo Assay) (AID 1770); conditions: recombinant Clk4, Kinase-Glo ATP depletion luminescence; series mostly up to 66.7 µM; further: nearly all actives have a fitted effect of over 65% in size; further: potency means the concentration at half of the fitted maximal effect
Method in brief: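 Clk4 25 nM, RS peptide 100 uM, ATP 1 uM, pH 7.5 Tris, 10 mM MgCl2, 2.5 mM DTT; 4.5 h RT; ATP depletion read by Kinase-Glo luminescence.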

[9] = biological target: Dual specificity protein kinase CLK4 (Homo sapiens) (UniProt Q9HAZ1); assay: qHTS Assay for Inhibitors of CDC-like Kinase 4 (ADP-Glo Assay) (AID 1771); conditions: recombinant CLK4, ADP-Glo luminescence; series mostly up to 80 µM; further: nearly all actives have a fitted effect of over 70% in size; further: potency means the concentration at half of the fitted maximal effect
Method in brief: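 Clk4 (25 nM) was incubated 1 hr at room temperature with 100 uM RS repeat peptide and 1 uM ATP in buffer with 2 mM MgCl2, 0.5 mM EGTA, 2.5 mM DTT. ADP formed was quantified by ADP-Glo luminescence.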

[10] = biological target: Ubiquitin carboxyl-terminal hydrolase 1 (Homo sapiens) (UniProt O94782); assay: Inhibitors of USP1/UAF1: Pilot qHTS (AID 504865); conditions: purified USP1/UAF1, Ub-rhodamine cleavage fluorescence; series mostly up to 54.9 µM;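 further: rhodamine fluorescence freed from ubiquitin-rhodamine substrate followed over time; top concentration of the series differs between compounds; on the % scale 0 is the no-effect control and ±100 the full control effect; nearly all actives have a fitted effect of over 35% in size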
Method in brief: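 Enzyme-free wells gave the negative control, while test wells held 1nM USP1/UAF1 preincubated with compound for 15 min at room temperature. Ub-Rho at 150nM final started the reaction, and fluorescence at 480/540 nm was recorded kinetically.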

[11] = Primary qHTS for small molecule stabilizers of the endoplasmic reticulum resident proteome: Secreted ER Calcium Modulated Protein (SERCaMP) assay (AID 1508630); conditions: SH-SY5Y GLuc-SERCaMP (Gaussia luciferase released on ER calcium loss) secretion, thapsigargin, luminescence; series mostly up to 38.4 µM; further: on the % scale 0 is the no-effect control and ±100 the full control effect
Method in brief: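 GLuc-SERCaMP-expressing SH-SY5Y cells, pretreated 16 h with compound, are challenged with thapsigargin to empty ER calcium stores; after 4 h, coelenterazine is added directly to the medium and luminescence is imaged.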

[12] = Stat Signaling Pathway (AID 446; active means well fitted curve in either direction with a large enough effect, not every such curve was filed as active;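 further: ME-180 cervical cancer cells given 40 pM IL-6 alongside compound; SIE-controlled beta-lactamase reporter measured as 460/530 nm FRET emission ratio; on the % scale 0 is the no-effect control and ±100 the full control effect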); conditions: ME-180 SIE beta-lactamase reporter, IL-6 stimulated, 5 h; at 7.69 µM (top of the series) unless noted
Method in brief: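 Screening format detects activators and inhibitors alike: ME-180 SIE-bla cells stimulated at 40 pM IL-6 for 5 hrs with compound, then dual-emission beta-lactamase read at 405 nm excitation.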

[13] = biological target: Mitogen-activated protein kinase 10 (Mus musculus) (UniProt Q61831); assay: JNK3 AlphaScreen Assay (AID 530; active means well fitted curve in either direction with a large enough effect, not every such curve was filed as active); conditions: JNK3 lysate, c-Jun phosphorylation; series mostly up to 57.1 µM
Method in brief: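 qHTS format: compounds tested as titrations against IL-1beta/TNF-alpha-activated HepG2 lysate JNK3 with biotin-GST-cJun substrate and 10 uM ATP at room temperature. Loss of anti-phospho-cJun AlphaScreen signal indicates inhibition.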

[14] = biological target: Cytochrome P450 3A4 (Homo sapiens) (UniProt P08684); assay: qHTS Assay for Activators of Cytochrome P450 3A4 (AID 885); conditions: recombinant CYP3A4, Luciferin-PPXE luminescence, 60 min; series mostly up to 57.1 µM; further: nearly all actives have a fitted effect of over 65% in size
Method in brief: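 Steps: enzyme/substrate mix dispensed; compound added, 10 min RT; NADPH regeneration solution added, 60 min RT; luciferin detection buffer stops reaction; 20 min later luminescence measured.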

[15] = biological target: Cytochrome P450 3A4 (Homo sapiens) (UniProt P08684); assay: qHTS Assay for Inhibitors and Substrates of Cytochrome P450 3A4 (AID 884); conditions: recombinant CYP3A4, Luciferin-PPXE luminescence; series mostly up to 57.1 µM; further: potency means the concentration at half of the fitted maximal effect; nearly all actives have a fitted effect of over 50% in size
Method in brief: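 20 nM human CYP3A4 with 25 uM Luciferin-PPXE (at KM) in 200 mM KPO4, preincubated 10 min with compound; NADPH regeneration started a 60 min RT reaction. Luciferin detected by luminescence, normalized to 57 uM ketoconazole as full inhibition.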

[16] = biological target: Cytochrome P450 2C19 (Homo sapiens) (UniProt P33261); assay: qHTS Assay for Inhibitors and Substrates of Cytochrome P450 2C19 (AID 899); conditions: recombinant CYP2C19, luciferin-H EGE luminescence; series mostly up to 57.1 µM; further: potency means the concentration at half of the fitted maximal effect; nearly all actives have a fitted effect of over 60% in size
Method in brief: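 Luminescent read-out of luciferin formed from Luciferin-H EGE (10uM, equal to KM). Enzyme 5nM in 50mM KPO4; compound added, 10 min at 37C, then NADPH regenerating system for 60 min at 37C. Full inhibition defined by 57uM ketoconazole.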

3',5'-cyclic-AMP phosphodiesterase 4B (Homo sapiens), sequence (Q07343 whole entry, looked up): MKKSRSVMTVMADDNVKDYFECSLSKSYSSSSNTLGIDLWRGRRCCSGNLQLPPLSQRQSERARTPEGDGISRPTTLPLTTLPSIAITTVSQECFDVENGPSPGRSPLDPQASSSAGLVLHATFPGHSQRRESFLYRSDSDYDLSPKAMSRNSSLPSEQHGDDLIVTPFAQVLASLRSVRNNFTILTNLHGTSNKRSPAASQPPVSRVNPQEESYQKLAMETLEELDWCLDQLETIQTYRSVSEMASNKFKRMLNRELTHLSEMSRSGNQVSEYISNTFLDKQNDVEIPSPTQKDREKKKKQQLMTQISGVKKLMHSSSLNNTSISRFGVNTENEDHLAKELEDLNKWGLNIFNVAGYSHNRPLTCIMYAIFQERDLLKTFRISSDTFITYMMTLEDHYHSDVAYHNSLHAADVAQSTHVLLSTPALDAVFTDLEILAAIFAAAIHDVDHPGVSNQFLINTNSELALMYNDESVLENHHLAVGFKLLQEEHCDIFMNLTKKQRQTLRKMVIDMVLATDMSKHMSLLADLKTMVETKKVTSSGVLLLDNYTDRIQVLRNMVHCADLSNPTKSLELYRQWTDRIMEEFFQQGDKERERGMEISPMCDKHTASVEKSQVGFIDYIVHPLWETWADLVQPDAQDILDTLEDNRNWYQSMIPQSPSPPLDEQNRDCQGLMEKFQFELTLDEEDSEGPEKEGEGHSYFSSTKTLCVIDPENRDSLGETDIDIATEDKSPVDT
Cytochrome P450 3A4 (Homo sapiens), sequence (P08684 whole entry, looked up): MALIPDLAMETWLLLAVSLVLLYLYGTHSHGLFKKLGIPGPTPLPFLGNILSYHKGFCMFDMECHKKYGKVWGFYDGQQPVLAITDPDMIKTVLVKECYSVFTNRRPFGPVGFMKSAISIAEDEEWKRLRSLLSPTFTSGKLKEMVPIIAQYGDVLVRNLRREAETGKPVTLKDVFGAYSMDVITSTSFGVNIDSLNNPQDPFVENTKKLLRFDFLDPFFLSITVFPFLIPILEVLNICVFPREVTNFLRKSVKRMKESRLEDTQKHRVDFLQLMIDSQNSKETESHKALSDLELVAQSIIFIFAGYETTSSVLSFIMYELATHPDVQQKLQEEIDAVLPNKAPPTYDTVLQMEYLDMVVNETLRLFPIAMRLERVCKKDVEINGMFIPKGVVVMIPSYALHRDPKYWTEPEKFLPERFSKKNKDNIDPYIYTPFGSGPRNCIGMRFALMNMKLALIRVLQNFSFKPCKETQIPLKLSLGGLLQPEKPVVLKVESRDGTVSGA
Lysosomal acid glucosylceramidase (Homo sapiens), sequence (P04062 whole entry, looked up): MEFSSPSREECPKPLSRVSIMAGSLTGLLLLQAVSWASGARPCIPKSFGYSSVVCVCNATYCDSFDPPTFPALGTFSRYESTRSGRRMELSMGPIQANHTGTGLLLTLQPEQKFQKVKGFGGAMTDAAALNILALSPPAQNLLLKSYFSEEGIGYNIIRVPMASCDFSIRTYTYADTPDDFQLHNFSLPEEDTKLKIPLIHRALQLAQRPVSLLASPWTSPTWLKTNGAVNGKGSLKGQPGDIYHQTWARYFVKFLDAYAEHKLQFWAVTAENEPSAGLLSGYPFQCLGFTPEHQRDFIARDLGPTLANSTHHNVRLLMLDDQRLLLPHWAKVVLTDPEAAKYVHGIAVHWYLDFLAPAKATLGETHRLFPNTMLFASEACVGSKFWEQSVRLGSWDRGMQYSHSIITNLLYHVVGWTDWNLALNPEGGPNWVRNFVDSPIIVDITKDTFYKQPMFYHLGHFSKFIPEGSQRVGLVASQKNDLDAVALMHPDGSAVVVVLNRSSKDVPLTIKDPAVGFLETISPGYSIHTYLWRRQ
Cytochrome P450 1A2 (Homo sapiens), sequence (P05177 whole entry, looked up): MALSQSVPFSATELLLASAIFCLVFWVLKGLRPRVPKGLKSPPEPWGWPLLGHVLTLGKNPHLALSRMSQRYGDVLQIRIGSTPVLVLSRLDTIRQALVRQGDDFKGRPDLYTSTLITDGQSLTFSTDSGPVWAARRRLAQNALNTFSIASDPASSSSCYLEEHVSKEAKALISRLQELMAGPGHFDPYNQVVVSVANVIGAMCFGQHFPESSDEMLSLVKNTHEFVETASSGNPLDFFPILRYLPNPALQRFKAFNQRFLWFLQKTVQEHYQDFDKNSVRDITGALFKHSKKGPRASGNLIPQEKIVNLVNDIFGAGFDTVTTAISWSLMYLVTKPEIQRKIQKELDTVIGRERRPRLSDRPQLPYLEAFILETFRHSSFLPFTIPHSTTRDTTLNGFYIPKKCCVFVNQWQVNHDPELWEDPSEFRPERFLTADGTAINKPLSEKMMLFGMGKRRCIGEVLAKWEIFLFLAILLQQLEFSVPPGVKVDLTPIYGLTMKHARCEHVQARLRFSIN
Ubiquitin carboxyl-terminal hydrolase 1 (Homo sapiens), sequence (O94782 whole entry, looked up): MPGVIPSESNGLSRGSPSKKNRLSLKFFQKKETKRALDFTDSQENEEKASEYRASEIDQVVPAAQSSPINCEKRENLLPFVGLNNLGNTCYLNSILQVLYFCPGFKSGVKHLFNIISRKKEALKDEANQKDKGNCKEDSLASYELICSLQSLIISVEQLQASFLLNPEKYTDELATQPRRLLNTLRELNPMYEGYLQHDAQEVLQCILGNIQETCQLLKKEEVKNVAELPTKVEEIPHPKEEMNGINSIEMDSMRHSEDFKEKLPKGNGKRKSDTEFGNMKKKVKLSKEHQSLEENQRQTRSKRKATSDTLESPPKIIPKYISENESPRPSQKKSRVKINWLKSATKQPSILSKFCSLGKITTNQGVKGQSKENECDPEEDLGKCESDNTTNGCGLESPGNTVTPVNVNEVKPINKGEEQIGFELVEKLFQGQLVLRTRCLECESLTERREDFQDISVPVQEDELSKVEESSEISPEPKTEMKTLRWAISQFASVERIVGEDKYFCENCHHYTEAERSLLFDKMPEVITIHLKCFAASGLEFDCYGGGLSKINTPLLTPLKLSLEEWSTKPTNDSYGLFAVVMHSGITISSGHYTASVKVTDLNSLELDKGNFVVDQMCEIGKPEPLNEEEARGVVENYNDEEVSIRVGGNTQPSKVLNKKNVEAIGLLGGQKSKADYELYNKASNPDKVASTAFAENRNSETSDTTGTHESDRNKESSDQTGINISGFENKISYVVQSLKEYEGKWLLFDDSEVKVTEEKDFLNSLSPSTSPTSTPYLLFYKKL
Glucocorticoid receptor (Homo sapiens), sequence (P04150 whole entry, looked up, the tested form may be a part): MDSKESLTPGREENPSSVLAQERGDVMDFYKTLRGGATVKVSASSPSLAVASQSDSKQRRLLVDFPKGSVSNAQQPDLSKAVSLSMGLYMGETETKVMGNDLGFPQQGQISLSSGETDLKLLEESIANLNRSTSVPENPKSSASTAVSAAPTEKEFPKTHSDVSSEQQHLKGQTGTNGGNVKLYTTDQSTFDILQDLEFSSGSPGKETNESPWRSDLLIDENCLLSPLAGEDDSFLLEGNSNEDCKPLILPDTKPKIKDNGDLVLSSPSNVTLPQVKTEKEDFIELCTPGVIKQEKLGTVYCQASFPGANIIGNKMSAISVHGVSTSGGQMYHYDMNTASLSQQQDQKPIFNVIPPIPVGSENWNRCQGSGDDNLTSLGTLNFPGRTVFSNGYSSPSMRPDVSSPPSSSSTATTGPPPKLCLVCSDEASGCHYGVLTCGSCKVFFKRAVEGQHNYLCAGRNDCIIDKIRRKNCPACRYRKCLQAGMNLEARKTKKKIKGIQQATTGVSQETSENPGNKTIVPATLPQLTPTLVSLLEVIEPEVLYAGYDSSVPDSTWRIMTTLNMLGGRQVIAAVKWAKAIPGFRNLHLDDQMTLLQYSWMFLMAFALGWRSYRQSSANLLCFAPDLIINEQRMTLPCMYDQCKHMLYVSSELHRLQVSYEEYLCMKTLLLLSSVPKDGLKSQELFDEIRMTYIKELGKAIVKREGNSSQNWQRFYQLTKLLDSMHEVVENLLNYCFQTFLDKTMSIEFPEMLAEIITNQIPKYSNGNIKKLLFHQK
Dual specificity protein kinase CLK4 (Homo sapiens), sequence (Q9HAZ1 whole entry, looked up): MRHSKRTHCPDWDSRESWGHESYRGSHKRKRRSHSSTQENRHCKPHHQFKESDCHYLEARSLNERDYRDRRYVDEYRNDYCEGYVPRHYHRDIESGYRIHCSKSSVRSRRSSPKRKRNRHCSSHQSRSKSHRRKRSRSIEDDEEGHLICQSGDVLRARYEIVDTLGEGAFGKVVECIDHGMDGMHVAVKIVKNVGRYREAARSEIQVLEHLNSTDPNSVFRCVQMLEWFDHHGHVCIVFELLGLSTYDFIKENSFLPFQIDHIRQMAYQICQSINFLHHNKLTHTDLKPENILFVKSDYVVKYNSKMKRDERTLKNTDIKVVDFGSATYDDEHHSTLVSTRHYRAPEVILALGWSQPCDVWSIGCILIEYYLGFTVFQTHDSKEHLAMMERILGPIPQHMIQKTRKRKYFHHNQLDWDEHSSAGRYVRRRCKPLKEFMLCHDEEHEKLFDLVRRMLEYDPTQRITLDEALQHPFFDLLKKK
Cytochrome P450 2C19 (Homo sapiens), sequence (P33261 whole entry, looked up): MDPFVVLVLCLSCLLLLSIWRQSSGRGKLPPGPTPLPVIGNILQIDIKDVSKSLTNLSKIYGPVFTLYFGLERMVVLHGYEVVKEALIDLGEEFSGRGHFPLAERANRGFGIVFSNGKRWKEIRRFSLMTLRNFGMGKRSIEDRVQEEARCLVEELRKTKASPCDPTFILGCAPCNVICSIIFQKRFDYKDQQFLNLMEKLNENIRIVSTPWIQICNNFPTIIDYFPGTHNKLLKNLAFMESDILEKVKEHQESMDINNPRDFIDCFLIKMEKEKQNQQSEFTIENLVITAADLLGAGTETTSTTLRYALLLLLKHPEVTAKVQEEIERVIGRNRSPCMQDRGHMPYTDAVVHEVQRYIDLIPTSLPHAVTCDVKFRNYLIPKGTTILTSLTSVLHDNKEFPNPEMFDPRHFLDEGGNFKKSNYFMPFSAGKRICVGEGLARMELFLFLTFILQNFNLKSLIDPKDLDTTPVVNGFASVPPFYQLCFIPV

CN(C)c1ncc2nc(-c3cccs3)c(=O)n(CCc3ccccc3)c2n1
active: Potency [3] 5010 nM
inactive: Potency [1] > 11.4 µM | activity change, negative = inhibition [2] 14.4% | activity change, negative = inhibition [4] 9.39% | Potency [5] > 9.22 µM | Potency [6] > 46 µM | Potency [7] | Potency [8] | Potency [9] | Potency [10] | outcome [11]

Cc1cnc(CNc2cc(-c3ccc(C(=O)N(C)C)cc3)ncn2)cn1
inactive: Potency [1] > 11.4 µM | activity change, negative = inhibition [2] 19.2% | Potency [3] | activity change, negative = inhibition [4] 15.2% | activity, negative = inhibition [12] 6.75% | Potency [5] > 46 µM | Potency [6] > 46 µM | Potency [13] | Potency [7] | Potency [10] | outcome [11]
active: Potency [8] 12.6 µM | Potency [9] 14.1 µM

CNc1nc(-c2ccoc2)nc2ccccc12
inactive: Potency [1] > 11.4 µM | activity change, negative = inhibition [2] 0.93% | activity change, negative = inhibition [4] -22.3% | activity, negative = inhibition [12] 8.64% | Potency [5] > 46 µM | Potency [6] > 46 µM | Potency [13] | Potency [7] | Potency [14] | Potency [8] | Potency [9] | outcome [11]
active: Potency [3] 398 nM

c1cncc(-c2cc(NCc3cccs3)ncn2)c1
active: Potency [3] 1000 nM | Potency [15] 2.51 µM | Potency [8] 25.1 µM | Potency [9] 28.2 µM
inactive: Potency [1] > 11.4 µM | activity change, negative = inhibition [2] 19% | activity change, negative = inhibition [4] 11.4% | activity, negative = inhibition [12] 7.74% | Potency [5] > 46 µM | Potency [6] > 46 µM | Potency [13] | Potency [7] | Potency [14] | Potency [10] | outcome [11]

COc1cccc(-c2cc(NCc3cccnc3)ncn2)c1
active: Potency [3] 631 nM | Potency [15] 3.98 µM | Potency [8] 14.1 µM | Potency [9] 14.1 µM
inactive: Potency [1] > 11.4 µM | activity change, negative = inhibition [2] 12.8% | activity change, negative = inhibition [4] 0.0139% | activity, negative = inhibition [12] -7.08% | Potency [5] > 46 µM | Potency [6] > 46 µM | Potency [13] | Potency [7] | Potency [14] | Potency [10] | outcome [11]

COc1cccc(-c2cc(NCc3ccccc3OC)ncn2)c1
active: Potency [3] 1260 nM | Potency [16] 7.94 µM | Potency [8] 15.8 µM | Potency [9] 28.2 µM
inactive: Potency [1] > 11.4 µM | activity change, negative = inhibition [2] -14.5% | activity change, negative = inhibition [4] 6.41% | activity, negative = inhibition [12] -1.37% | Potency [5] > 46 µM | Potency [6] > 46 µM | Potency [13] | Potency [7] | Potency [14] | outcome [11]

Cc1cnc(CNc2ncnc3ccc(-c4ccc5c(c4)OCO5)cc23)cn1
active: Potency [3] 398 nM | Potency [15] 2.51 µM | Potency [8] 0.282 µM | Potency [9] 0.398 µM
inactive: Potency [1] > 11.4 µM | activity change, negative = inhibition [2] -18.1% | activity change, negative = inhibition [4] 14.2% | activity, negative = inhibition [12] -16.2% | Potency [5] > 46 µM | Potency [6] > 46 µM | Potency [7] | Potency [14] | Potency [10] | outcome [11]

c1ccc(Nc2nc(-c3ccc4c(c3)OCO4)nc3ccccc23)cc1
inactive: activity change, negative = inhibition [2] -19.9% | activity change, negative = inhibition [4] -26.1% | activity, negative = inhibition [12] -2.81% | Potency [5] > 46 µM | Potency [6] > 46 µM | Potency [13] | Potency [14] | Potency [10] | outcome [11]
active: Potency [1] 9.63 µM | Potency [3] 1260 nM | Potency [15] 5.01 µM | Potency [16] 3.16 µM | Potency [8] 28.2 µM | Potency [9] 31.6 µM

CS(=O)(=O)Nc1cccc(-c2nc(NCc3ccccc3)c3ccccc3n2)c1
inactive: Potency [1] > 11.4 µM | activity change, negative = inhibition [2] -10.8% | activity change, negative = inhibition [4] 7.92% | activity, negative = inhibition [12] -10.7% | Potency [5] > 46 µM | Potency [6] > 46 µM | Potency [13] | Potency [14] | Potency [10] | outcome [11]
active: Potency [3] 2510 nM | Potency [15] 3.16 µM | Potency [8] 31.6 µM | Potency [9] 28.2 µM

Cc1ccccc1-c1nc(NC2CC2)c2ccccc2n1
inactive: activity change, negative = inhibition [2] 17.6% | activity change, negative = inhibition [4] -19.1% | activity, negative = inhibition [12] -0.286% | Potency [5] > 46 µM | Potency [6] > 46 µM | Potency [13] | Potency [14] | Potency [10] | outcome [11]
active: Potency [1] 1.17 µM | Potency [3] 501 nM | Potency [15] 3.98 µM | Potency [8] 12.6 µM | Potency [9] 11.2 µM

FC(F)(F)c1ccccc1-c1nc(NC2CC2)c2ccccc2n1
inactive: activity change, negative = inhibition [2] 3.67% | activity change, negative = inhibition [4] 8.57% | activity, negative = inhibition [12] 8.2% | Potency [5] > 46 µM | Potency [6] > 46 µM | Potency [13] | Potency [14] | Potency [10] | outcome [11]
active: Potency [1] 6.53 µM | Potency [3] 398 nM | Potency [15] 3.16 µM | Potency [8] 14.1 µM | Potency [9] 14.1 µM

CN(C)c1ccc(-c2ccc3ncnc(NC4CC4)c3c2)cc1
inactive: Potency [1] > 11.4 µM | activity change, negative = inhibition [4] -2.46% | activity, negative = inhibition [12] -20.9% | Potency [5] > 46 µM | Potency [6] > 46 µM | Potency [13] | Potency [7] | Potency [14] | Potency [10] | outcome [11]
active: Potency [3] 200 nM | Potency [15] 3.16 µM | Potency [8] 3.55 µM | Potency [9] 7.94 µM
